One may read the IC50 as the concentration needed to halve the response being measured.

Where “and” joins values, the source holds several entries; their conditions need not be identical. Equal entries are not always repeated. Some compounds were tested as several samples or in several runs, with calls that do not always agree. Calls of active or inactive are those of the source. Cut-off read from the data, not from the text of the source: active = IC50 below about 90 µM; inactive = the rest.

This is an account of results in PubChem BioAssay AID623970 (The Scripps Research Institute Molecular Screening Center, 2012).

The assay in a line: DNA binding via SYBR dye displacement, late-stage follow-up, artefact control for HCV NS3 helicase inhibitor project, biochemical, fluorescence (AID 623970).
Regarding `Cc1ccc2nc(-c3ccc4nc(-c5ccc(NC(=O)Nc6ccc(C(F)(F)F)cc6)cc5)sc4c3)sc2c1S(=O)(=O)O`, the IC50 was 18 µM (active).

Turning to `Cc1ccc2nc(-c3ccc4nc(-c5ccc(N)cc5)sc4c3)sc2c1S(=O)(=O)O`, the IC50 is > 100 µM (inactive) and 23 µM (active). The same measure for `Cc1ccc2nc(-c3ccc(NC(=O)c4ccc(NC(=O)c5ccc(N)cc5)cc4)cc3)sc2c1S(=O)(=O)O`: > 100 µM (inactive). With `CCN(CC)c1ccc(-c2nc3ccc(-c4nc5ccc(C)c(S(=O)(=O)O)c5s4)cc3s2)cc1` the figure was 26 µM (active); with `Cc1ccc2nc(-c3ccc4nc(-c5ccc(NC(=O)c6ccc(Br)cc6)cc5)sc4c3)sc2c1S(=O)(=O)O`, 30 µM (active). The same measure for `Cc1ccc2nc(-c3ccc4nc(-c5ccc(NC(=O)c6ccc(CNC(=O)OCC7c8ccccc8-c8ccccc87)cc6)cc5)sc4c3)sc2c1S(=O)(=O)O`: 56 µM (active). Regarding `COc1ccc(C(=O)Nc2ccc(-c3nc4ccc(-c5nc6ccc(C)c(S(=O)(=O)O)c6s5)cc4s3)cc2)cc1`, the IC50 is > 100 µM (inactive). The same measure for `Cc1ccc2nc(-c3ccc4nc(-c5ccc(NC(=O)c6ccc7nc(-c8ccc(NC(=O)OCC9c%10ccccc%10-c%10ccccc%109)cc8)sc7c6)cc5)sc4c3)sc2c1S(=O)(=O)O`: 22 µM (active); for `Cc1ccc2nc(-c3ccc4nc(-c5ccc(NC(=O)c6ccc7nc(-c8ccc(N)cc8)sc7c6)cc5)sc4c3)sc2c1S(=O)(=O)O`: 68 µM (active); for `Cc1ccc2nc(-c3ccc4nc(-c5ccc(NC(=O)c6ccncc6)cc5)sc4c3)sc2c1S(=O)(=O)O`: > 100 µM (inactive).
